Source: the supplement of paper PMC11732987, “Enantioselective OTUD7B fragment discovery through chemoproteomics screening and high-throughput optimisation” (Communications Chemistry, 2025)
Values without a mark were called inactive.

How the values were obtained:
Assay in all cases: log2 ratio of Biotin-Ahx-Ub-VS probe labelling (fragment/DMSO); higher = less target engagement (more negative = stronger competition), active = hit call of the paper (q ≤ 0.05, log2 ratio ≤ -1)
Conditions in all cases: compound concentration: 200 uM; treatment time: 3 h
[1] = molecular target: T1, USP19 (UniProt O94966)
T1 sequence (whole entry): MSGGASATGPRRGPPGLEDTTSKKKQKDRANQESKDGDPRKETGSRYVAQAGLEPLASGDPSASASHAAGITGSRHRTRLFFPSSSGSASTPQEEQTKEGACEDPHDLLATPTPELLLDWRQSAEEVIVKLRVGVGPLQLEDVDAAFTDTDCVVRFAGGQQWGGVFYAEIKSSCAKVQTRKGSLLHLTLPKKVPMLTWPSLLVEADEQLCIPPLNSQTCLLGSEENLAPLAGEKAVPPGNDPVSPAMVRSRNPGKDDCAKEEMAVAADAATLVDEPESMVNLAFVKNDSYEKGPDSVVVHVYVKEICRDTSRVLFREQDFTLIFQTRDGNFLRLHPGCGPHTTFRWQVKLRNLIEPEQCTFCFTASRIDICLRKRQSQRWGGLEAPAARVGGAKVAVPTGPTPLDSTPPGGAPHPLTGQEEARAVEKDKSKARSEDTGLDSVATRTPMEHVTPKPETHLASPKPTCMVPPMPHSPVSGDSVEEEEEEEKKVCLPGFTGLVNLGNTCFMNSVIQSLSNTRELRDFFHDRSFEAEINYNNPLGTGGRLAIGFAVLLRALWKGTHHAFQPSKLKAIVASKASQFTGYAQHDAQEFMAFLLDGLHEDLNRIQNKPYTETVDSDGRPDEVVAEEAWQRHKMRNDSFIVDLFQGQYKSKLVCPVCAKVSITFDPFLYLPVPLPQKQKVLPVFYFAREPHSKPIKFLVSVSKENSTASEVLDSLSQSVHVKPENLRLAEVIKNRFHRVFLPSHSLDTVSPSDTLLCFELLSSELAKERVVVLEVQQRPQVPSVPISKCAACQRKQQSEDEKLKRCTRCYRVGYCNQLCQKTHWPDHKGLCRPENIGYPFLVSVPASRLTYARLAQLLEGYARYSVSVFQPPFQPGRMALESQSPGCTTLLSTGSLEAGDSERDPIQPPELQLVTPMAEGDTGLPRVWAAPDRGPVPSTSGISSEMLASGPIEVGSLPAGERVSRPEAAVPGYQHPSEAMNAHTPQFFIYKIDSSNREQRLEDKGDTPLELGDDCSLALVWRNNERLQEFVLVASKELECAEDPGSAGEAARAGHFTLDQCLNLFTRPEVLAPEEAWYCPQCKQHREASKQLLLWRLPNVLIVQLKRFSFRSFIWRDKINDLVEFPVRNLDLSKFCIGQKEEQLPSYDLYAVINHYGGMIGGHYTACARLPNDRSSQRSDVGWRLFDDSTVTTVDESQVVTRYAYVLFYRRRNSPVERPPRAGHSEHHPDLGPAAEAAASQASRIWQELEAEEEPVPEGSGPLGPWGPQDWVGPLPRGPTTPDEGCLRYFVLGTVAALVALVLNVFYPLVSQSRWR
Method in brief: (§1)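 The table lists average log2 ratios of fragment over vehicle, from an unpaired t-test on global-median-normalised Spectronaut label-free quantities. Proteins with ≥2 unique peptides were used. Samples were HEK293T lysate (495 µg) treated in triplicate with fragment at 200 µM or vehicle for 3 h, then with Biotin-Ahx-Ub-VS (0.5 µM final) for 1 h, with labelled DUBs NeutrAvidin-enriched and run by diaPASEF LC-MS/MS.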

[2] = molecular target: T2, USP22 (UniProt Q9UPT9)
T2 sequence (whole entry): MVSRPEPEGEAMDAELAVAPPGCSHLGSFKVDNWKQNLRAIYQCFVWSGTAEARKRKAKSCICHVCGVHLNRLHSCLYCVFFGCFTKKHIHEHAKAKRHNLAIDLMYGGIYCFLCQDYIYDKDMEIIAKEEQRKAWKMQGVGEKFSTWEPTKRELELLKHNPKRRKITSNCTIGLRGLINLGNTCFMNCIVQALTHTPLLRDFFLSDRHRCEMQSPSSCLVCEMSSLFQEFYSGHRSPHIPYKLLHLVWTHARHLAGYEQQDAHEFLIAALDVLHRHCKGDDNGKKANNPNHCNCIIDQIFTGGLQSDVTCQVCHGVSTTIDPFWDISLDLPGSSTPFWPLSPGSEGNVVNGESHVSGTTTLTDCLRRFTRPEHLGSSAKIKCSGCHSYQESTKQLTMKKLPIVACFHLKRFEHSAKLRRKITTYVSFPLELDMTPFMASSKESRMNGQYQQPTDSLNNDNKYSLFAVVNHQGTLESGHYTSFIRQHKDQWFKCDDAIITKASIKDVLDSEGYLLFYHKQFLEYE
Method in brief: as §1

[3] = molecular target: USP24 (UniProt Q9UPU5)
Method in brief: as §1

[4] = molecular target: T3, USP25 (UniProt Q9UHP3)
T3 sequence (whole entry): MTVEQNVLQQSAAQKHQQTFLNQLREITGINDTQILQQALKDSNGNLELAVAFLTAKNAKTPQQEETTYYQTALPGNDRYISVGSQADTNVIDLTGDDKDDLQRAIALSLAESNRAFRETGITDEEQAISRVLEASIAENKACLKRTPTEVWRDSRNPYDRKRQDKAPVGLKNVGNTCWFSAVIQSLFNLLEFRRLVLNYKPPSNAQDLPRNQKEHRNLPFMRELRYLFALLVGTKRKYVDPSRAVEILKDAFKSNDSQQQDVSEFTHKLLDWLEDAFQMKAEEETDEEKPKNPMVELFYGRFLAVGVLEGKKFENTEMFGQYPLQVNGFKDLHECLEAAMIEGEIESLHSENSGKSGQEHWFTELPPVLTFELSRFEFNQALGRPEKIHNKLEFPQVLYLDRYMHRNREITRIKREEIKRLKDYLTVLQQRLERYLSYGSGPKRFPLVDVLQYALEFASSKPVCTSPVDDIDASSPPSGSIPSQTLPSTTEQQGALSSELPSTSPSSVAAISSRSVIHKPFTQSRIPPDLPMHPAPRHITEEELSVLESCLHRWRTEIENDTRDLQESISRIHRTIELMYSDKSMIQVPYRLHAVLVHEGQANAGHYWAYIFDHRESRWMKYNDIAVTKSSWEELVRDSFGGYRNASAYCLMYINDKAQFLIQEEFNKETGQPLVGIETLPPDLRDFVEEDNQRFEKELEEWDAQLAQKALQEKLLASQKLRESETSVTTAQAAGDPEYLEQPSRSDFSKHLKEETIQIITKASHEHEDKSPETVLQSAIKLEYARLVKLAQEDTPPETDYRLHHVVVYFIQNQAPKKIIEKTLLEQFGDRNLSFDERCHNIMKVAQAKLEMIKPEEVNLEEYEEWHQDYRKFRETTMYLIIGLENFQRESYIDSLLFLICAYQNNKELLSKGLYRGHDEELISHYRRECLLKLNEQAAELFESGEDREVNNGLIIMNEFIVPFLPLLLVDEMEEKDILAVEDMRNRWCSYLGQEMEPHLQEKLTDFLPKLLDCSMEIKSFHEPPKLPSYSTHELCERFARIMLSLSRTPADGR
Method in brief: as §1

[5] = molecular target: T4, USP28 (UniProt Q96RU2)
T4 sequence (whole entry): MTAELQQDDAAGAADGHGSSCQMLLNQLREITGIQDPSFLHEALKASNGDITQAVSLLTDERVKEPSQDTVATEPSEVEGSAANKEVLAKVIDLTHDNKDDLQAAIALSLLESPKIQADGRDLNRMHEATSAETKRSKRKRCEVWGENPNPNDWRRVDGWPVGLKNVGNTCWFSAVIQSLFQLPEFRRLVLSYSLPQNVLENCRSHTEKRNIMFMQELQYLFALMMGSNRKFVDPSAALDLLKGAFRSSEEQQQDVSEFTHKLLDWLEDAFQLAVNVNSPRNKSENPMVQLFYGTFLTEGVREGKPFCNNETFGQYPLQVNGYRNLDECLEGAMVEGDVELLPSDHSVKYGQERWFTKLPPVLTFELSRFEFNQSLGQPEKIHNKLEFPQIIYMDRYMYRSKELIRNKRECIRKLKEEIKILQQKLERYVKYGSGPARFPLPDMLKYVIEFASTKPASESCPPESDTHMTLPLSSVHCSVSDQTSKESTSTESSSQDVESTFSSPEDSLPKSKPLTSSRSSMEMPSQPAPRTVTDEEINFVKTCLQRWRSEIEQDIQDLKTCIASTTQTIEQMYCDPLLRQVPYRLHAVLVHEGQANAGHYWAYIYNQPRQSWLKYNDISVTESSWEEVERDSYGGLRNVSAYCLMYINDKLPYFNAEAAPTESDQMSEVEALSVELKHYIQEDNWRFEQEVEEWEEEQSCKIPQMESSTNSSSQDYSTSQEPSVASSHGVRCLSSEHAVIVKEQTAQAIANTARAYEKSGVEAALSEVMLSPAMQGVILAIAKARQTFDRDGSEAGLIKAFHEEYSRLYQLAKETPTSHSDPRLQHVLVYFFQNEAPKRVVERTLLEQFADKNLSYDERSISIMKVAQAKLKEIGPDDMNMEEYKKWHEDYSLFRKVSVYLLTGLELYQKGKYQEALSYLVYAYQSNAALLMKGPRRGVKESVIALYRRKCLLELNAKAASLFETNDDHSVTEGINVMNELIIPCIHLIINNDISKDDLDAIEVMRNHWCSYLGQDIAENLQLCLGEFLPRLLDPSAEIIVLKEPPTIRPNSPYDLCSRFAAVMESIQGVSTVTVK
Method in brief: as §1

USP24, sequence (Q9UPU5 whole entry): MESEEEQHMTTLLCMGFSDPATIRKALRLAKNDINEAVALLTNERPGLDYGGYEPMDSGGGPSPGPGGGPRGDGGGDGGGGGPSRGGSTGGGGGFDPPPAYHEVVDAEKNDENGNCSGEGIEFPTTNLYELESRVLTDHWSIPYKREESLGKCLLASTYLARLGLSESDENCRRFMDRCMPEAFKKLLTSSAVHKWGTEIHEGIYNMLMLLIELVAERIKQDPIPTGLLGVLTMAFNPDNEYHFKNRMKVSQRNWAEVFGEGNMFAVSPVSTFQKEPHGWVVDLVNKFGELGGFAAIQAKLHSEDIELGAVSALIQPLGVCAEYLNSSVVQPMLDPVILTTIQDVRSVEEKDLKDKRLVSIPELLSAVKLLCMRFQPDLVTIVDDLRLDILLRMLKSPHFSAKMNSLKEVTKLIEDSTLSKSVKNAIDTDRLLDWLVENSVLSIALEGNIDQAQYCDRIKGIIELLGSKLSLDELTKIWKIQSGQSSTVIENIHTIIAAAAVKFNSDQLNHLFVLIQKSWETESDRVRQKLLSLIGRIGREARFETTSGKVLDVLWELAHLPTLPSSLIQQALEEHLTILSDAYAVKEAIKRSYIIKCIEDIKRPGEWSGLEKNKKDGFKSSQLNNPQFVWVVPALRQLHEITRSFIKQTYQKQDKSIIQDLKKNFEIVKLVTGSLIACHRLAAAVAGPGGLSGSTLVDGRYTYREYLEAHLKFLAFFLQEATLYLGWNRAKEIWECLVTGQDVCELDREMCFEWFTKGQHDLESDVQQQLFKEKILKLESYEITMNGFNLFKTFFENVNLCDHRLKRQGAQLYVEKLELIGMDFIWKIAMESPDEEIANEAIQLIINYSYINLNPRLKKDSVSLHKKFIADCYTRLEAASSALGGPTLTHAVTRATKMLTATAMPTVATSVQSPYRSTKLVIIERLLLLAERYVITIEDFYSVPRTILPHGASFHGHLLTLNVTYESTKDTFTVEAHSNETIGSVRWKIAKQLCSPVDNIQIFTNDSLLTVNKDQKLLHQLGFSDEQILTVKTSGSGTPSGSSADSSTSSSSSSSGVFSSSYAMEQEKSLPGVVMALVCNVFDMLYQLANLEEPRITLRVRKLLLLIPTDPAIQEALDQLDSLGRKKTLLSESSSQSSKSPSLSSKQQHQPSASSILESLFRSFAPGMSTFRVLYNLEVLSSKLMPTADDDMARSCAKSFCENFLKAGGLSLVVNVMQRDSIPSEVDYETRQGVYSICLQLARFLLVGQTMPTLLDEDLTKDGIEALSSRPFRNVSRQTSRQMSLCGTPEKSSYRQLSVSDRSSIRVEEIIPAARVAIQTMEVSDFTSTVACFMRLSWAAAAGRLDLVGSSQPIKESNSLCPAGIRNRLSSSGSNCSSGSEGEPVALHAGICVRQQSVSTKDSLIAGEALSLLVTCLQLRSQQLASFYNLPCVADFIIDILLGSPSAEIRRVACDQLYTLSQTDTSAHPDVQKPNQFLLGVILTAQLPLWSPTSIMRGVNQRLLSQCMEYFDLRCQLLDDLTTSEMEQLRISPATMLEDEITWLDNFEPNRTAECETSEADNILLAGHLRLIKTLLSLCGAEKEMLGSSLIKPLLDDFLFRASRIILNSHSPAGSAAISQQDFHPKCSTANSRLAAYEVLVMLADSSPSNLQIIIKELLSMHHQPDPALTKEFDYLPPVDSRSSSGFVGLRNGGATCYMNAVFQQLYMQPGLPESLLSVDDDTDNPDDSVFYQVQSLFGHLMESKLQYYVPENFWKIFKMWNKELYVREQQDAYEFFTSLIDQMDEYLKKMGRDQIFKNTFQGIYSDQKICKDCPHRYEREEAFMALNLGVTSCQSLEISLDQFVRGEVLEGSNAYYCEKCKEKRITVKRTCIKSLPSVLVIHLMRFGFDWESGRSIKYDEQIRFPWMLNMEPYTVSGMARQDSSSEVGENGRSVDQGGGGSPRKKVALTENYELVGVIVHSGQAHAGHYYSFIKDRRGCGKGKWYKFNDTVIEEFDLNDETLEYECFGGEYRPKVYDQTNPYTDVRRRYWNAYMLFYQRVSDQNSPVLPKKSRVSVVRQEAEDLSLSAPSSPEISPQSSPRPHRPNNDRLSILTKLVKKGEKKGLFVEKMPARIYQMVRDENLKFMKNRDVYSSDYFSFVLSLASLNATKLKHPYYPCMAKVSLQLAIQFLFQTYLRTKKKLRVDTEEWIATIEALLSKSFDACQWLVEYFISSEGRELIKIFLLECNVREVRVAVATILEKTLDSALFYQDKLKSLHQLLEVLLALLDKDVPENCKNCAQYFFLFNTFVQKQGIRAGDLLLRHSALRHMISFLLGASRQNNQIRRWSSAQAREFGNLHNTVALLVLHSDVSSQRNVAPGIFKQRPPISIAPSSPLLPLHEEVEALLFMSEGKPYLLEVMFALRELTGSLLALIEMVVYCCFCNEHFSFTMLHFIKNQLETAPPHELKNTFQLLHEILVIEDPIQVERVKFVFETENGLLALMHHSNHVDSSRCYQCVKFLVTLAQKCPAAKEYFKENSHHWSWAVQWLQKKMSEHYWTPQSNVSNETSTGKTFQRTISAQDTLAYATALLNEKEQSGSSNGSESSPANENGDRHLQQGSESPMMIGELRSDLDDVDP

Q: For `O=C(CCl)N1CCN(C(=O)N2CCCCC2)CC1`, which “log2 ratio of Biotin-Ahx-Ub-VS probe labelling” value (from here on “log2 ratio”) [1] is on record?
A: Its value is -0.943.

Q: What about the “log2 ratio” value [2] of the same molecule?
A: The value was -0.465.

Q: What about the “log2 ratio” value [3] of the same molecule?
A: Its value is -1.28 (active).

Q: What about the “log2 ratio” value [4] of the same molecule?
A: Its value is -1.09 (active).

Q: What about the “log2 ratio” value [5] of the same molecule?
A: Its value is -1.23 (active).
